Assay results published in PubChem BioAssay (NCI).
The panel holds about 83,000 compounds, 20% with a hit somewhere; the sample as a whole holds those more often.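 Step 1: grow cells in 96-well plates. Step 2: add test compound at a single concentration. Step 3: incubate 48 h. Step 4: record percent growth.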 A number with no mark means an inactive call. Activity calls are given as the source filed them. Rule for the calls: active = growth percent below 10; inactive = the rest.

Assays:
Assay in all cases: NCI-60 one-dose screen, 48 h (100 = growth as untreated, 0 = no growth, -100 = all killed)
Conditions in all cases: 10 µM unless noted
NCI-H23 lung = tested on: NCI-H23 lung
NCI-H226 lung = tested on: NCI-H226 lung
NCI-H322M lung = tested on: NCI-H322M lung
HOP-62 NSCLC = tested on: HOP-62 NSCLC
NCI-H460 lung = tested on: NCI-H460 lung
NCI-H522 lung = tested on: NCI-H522 lung
A549/ATCC NSCLC = tested on: A549/ATCC NSCLC
786-0 renal = tested on: 786-0 renal
COLO 205 colon = tested on: COLO 205 colon
DU-145 prostate = tested on: DU-145 prostate
K-562 leukemia = tested on: K-562 leukemia
MALME-3M melanoma = tested on: MALME-3M melanoma
MDA-MB-231 breast = tested on: MDA-MB-231 breast
RXF 393 renal = tested on: RXF 393 renal
SF-268 CNS = tested on: SF-268 CNS
SF-295 CNS = tested on: SF-295 CNS
SF-539 CNS = tested on: SF-539 CNS
UACC-257 melanoma = tested on: UACC-257 melanoma
M14 melanoma = tested on: M14 melanoma

SMILES: COc1ccc(C(=O)CSc2nc3c(c(Nc4ccc(S(N)(=O)=O)cc4)n2)CCCC3)cc1
- growth (NCI-H23 lung): 88.1%
- growth (NCI-H226 lung): 98%
- growth (NCI-H322M lung): 107%
- growth (HOP-62 NSCLC): 115%
- growth (NCI-H460 lung): 91.2%
- growth (NCI-H522 lung): 91.4%
- growth (A549/ATCC NSCLC): 92.7%
- growth (786-0 renal): 101%
- growth (COLO 205 colon): 108%
- growth (DU-145 prostate): 93.6%
- growth (K-562 leukemia): 72.7%
- growth (MALME-3M melanoma): 103%
- growth (MDA-MB-231 breast): 88.1%
- growth (RXF 393 renal): 82.5%
- growth (SF-268 CNS): 108%
- growth (SF-295 CNS): 90.6%
- growth (SF-539 CNS): 83.1%
- growth (UACC-257 melanoma): 109%
- growth (M14 melanoma): 104%

SMILES: COc1ccc(-c2nc3cc(Cl)c(Cl)cc3n2CC(=O)N=Nc2c(O)[nH]c3ccc(OC)cc23)cc1
- growth (NCI-H23 lung): 38.7%
- growth (NCI-H226 lung): -38.3% (active)
- growth (NCI-H322M lung): 80.4%
- growth (HOP-62 NSCLC): 43.2%
- growth (NCI-H460 lung): 56.1%
- growth (NCI-H522 lung): 69.3%
- growth (A549/ATCC NSCLC): 59.8%
- growth (786-0 renal): 82.5%
- growth (COLO 205 colon): 31.9%
- growth (DU-145 prostate): 5.81% (active)
- growth (K-562 leukemia): 49.2%
- growth (MALME-3M melanoma): 41.2%
- growth (MDA-MB-231 breast): 52%
- growth (RXF 393 renal): -29.8% (active)
- growth (SF-268 CNS): 78.3%
- growth (SF-295 CNS): 66.5%
- growth (SF-539 CNS): 47.2%
- growth (UACC-257 melanoma): 87.9%
- growth (M14 melanoma): 56.8%

SMILES: CNCc1cccc2c1OCCCCCCC(C)(O)CC(C)(C)S(=O)(=O)c1ccc(cc1)-c1cnc(N)c(n1)C(=O)N2 (stereo not drawn)
- growth (NCI-H23 lung): 9.01% (active)
- growth (NCI-H226 lung): 43.5%
- growth (NCI-H322M lung): 46.2%
- growth (HOP-62 NSCLC): 59.2%
- growth (NCI-H460 lung): -56.3% (active)
- growth (NCI-H522 lung): -66.8% (active)
- growth (A549/ATCC NSCLC): 11.4%
- growth (786-0 renal): -11.9% (active)
- growth (COLO 205 colon): -48.2% (active)
- growth (DU-145 prostate): 9.36% (active)
- growth (K-562 leukemia): -29.3% (active)
- growth (MALME-3M melanoma): -58.7% (active)
- growth (MDA-MB-231 breast): -6.41% (active)
- growth (RXF 393 renal): -90.7% (active)
- growth (SF-268 CNS): 13.2%
- growth (SF-295 CNS): 10.9%
- growth (SF-539 CNS): -72% (active)
- growth (UACC-257 melanoma): 18.1%
- growth (M14 melanoma): -88.9% (active)

SMILES: CCN(CC)c1ccc(NC2=C(Cl)C(=O)c3nc(C)ccc3C2=O)cc1
- growth (NCI-H23 lung): -10.3% (active)
- growth (NCI-H226 lung): 87.9%
- growth (NCI-H322M lung): 109%
- growth (HOP-62 NSCLC): 130%
- growth (NCI-H460 lung): 100%
- growth (NCI-H522 lung): -44.3% (active)
- growth (A549/ATCC NSCLC): 100%
- growth (786-0 renal): 60.6%
- growth (COLO 205 colon): 101%
- growth (DU-145 prostate): 87.9%
- growth (K-562 leukemia): 0.916% (active)
- growth (MALME-3M melanoma): -11.1% (active)
- growth (MDA-MB-231 breast): -46.5% (active)
- growth (RXF 393 renal): -95.1% (active)
- growth (SF-268 CNS): 90.8%
- growth (SF-295 CNS): 105%
- growth (SF-539 CNS): 102%
- growth (UACC-257 melanoma): -57.7% (active)
- growth (M14 melanoma): 40.4%

SMILES: Cc1cc2ncc(-c3cc4ccccc4c(N4CCN(C)CC4)n3)nc2cc1C
- growth (NCI-H23 lung): 70.7%
- growth (NCI-H226 lung): 91.9%
- growth (NCI-H322M lung): 47.7%
- growth (HOP-62 NSCLC): 82.9%
- growth (NCI-H460 lung): -77.9% (active)
- growth (NCI-H522 lung): 75.5%
- growth (A549/ATCC NSCLC): 54%
- growth (786-0 renal): 61.3%
- growth (COLO 205 colon): -57.9% (active)
- growth (DU-145 prostate): 33.6%
- growth (K-562 leukemia): -50.7% (active)
- growth (MALME-3M melanoma): -69.1% (active)
- growth (MDA-MB-231 breast): 18.6%
- growth (RXF 393 renal): -71.8% (active)
- growth (SF-268 CNS): 62.7%
- growth (SF-295 CNS): 10.2%
- growth (SF-539 CNS): -2.53% (active)
- growth (UACC-257 melanoma): 99.1%
- growth (M14 melanoma): -85.7% (active)

SMILES: COc1cc(OC)c(S(N)(=O)=O)cc1C(=O)/C=C/c1ccc(Cl)cc1
- growth (NCI-H23 lung): 6.85% (active)
- growth (NCI-H226 lung): -26% (active)
- growth (NCI-H322M lung): 16.3%
- growth (HOP-62 NSCLC): 9.71% (active)
- growth (NCI-H460 lung): -11.2% (active)
- growth (NCI-H522 lung): -6.47% (active)
- growth (A549/ATCC NSCLC): 6.83% (active)
- growth (786-0 renal): 13.8%
- growth (COLO 205 colon): -30% (active)
- growth (DU-145 prostate): 5.02% (active)
- growth (K-562 leukemia): 7.15% (active)
- growth (MALME-3M melanoma): 61.4%
- growth (MDA-MB-231 breast): 11.5%
- growth (RXF 393 renal): -40.4% (active)
- growth (SF-268 CNS): 6.79% (active)
- growth (SF-295 CNS): 1.14% (active)
- growth (SF-539 CNS): 0.148% (active)
- growth (UACC-257 melanoma): 73.6%
- growth (M14 melanoma): 19.9%

SMILES: O=S(=O)(NC1c2ccccc2C[C@H]1O)c1ccc(Cl)cc1Cl (stereo partly drawn)
- growth (NCI-H23 lung): 92.3%
- growth (NCI-H226 lung): 93.6%
- growth (NCI-H322M lung): 94.6%
- growth (HOP-62 NSCLC): 103%
- growth (NCI-H460 lung): 101%
- growth (NCI-H522 lung): 98.3%
- growth (A549/ATCC NSCLC): 93.5%
- growth (786-0 renal): 102%
- growth (COLO 205 colon): 114%
- growth (DU-145 prostate): 114%
- growth (K-562 leukemia): 95.2%
- growth (MALME-3M melanoma): 93.6%
- growth (MDA-MB-231 breast): 99.5%
- growth (RXF 393 renal): 107%
- growth (SF-268 CNS): 96.7%
- growth (SF-295 CNS): 108%
- growth (SF-539 CNS): 101%
- growth (UACC-257 melanoma): 102%
- growth (M14 melanoma): 92.3%
